IL1B secr inh: inflammasome signaling inhibition, IL-1 beta readout; THP-1 LPS/ATP IL-1B secretion, AlphaLISA, 16 h; hits give low values; activity change, % at 57.5 µM; 360,000 tested, 4.7% active; in the data active = activity change below about -50%; inconclusive = mostly about -30% to -49%
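THP-1 cells pretreated 1 hr with compounds (up to 57.5 uM final), then stimulated with LPS (250 ng/mL final) plus ATP (1.25 mM final); secreted IL-1B measured by AlphaLISA after 16 hr, decreased signal indicating inhibition.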
HT1080NT lethal: kills 2HG-producing HT-1080-NT fibrosarcoma cells; HT-1080-NT fibrosarcoma viability, CellTiter-Glo ATP luminescence, 48 h; Potency, µM (top dose mostly 46.1 µM), for inactives: at the top dose activity, negative = less viability, most hits filed as cytotoxic; 360,000 tested, 1.6% active; AID 686970;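 also: NT is the 2HG producing partner of a matched IDH1 knockdown line; potency is read from the fitted curve at half-maximal effect; 0% = DMSO-treated cells and -100% = media-only wells without cells; nearly all actives have a fitted effect of over 55% in size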
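HT-1080-NT fibrosarcoma cells (2HG-overproducing), 750 cells/well in RPMI with 5% FBS, dosed after 2 h and incubated 48 h at 37C. CellTiter-Glo luminescence normalized to DMSO and no-cell wells; concentration-response curves fitted and classed.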
HT1080 IDH1KD tx: kills HT-1080 cells with IDH1 knockdown. HT-1080 IDH1 knockdown viability, ATP luminescence, 48 h. Potency, µM (doses to about 46.1 µM), for inactives: at the top dose activity, negative = toxicity, most hits filed as cytotoxic. 360,000 tested, 2% active;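 also: potency is read from the fitted curve at half-maximal effect; 0% = DMSO wells and -100% = cell-free medium wells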
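HT-1080-IDH1KD cells (IDH1 knocked down), 750/well in RPMI with 5% FBS, treated with compound 48 h at 37 degrees C. Viability by CellTiter-Glo luminescence, normalised to DMSO and no-cell wells; concentration-response curves classed.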
TDP1 cell noCPT: qHTS for Inhibitors of human tyrosyl-DNA phosphodiesterase 1 (TDP1): qHTS in cells in absence of CPT. Potency, µM (doses to about 46.2 µM), for inactives: top-dose activity change, negative = growth inhibition, most hits filed as inhibitors. 420,000 tested, 15% active. DT40 Tdp1-/- hTDP1 cells, no CPT, ATP luminescence, 48 h; also: potency is read from the fitted curve at half-maximal effect; nearly all actives have a fitted effect of over 55% in size
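Camptothecin absent (DMSO only). Human TDP1-complemented DT40 knockout cells, 400 cells/well, 37 °C for minimum 48 hr; ATP measured via CellTiter-Glo, 30 min dark incubation, luminescence.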
DT40 TDP1 CPT: growth inhibition of DT40 Tdp1-/-;hTDP1 cells with camptothecin (screen for TDP1 inhibitors). chicken DT40 Tdp1-/-;hTDP1 cells + 20 nM CPT, ATP luminescence, 48 h. Potency, µM (highest dose often 46.2 µM), without a hit: at the highest dose activity change, negative = growth inhibition, most hits filed as inhibitors. 420,000 tested, 12% active. AID 686979; also: potency is read from the fitted curve at half-maximal effect; nearly all actives have a fitted effect of over 55% in size
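Chicken DT40 Tdp1-/- cells complemented with human TDP1, 400 cells/well, exposed to compounds plus 20 nM camptothecin for at least 48 h at 37 C; viability read as ATP content by CellTiter-Glo luminescence.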
ELG1 repair inh: blocks ELG1-dependent DNA repair in HEK293T cells. 330,000 tested, 2.3% active. HEK293T ELG1-luciferase reporter, luminescence, 16 h; DNA damage induced by 5-fluorouridine. AID 504467. Potency, µM (top dose mostly 46.1 µM), for the others: top-dose activity change, negative = inhibition, hits mostly inhibitors; also: potency is read from the fitted curve at half-maximal effect; nearly all actives have a fitted effect of over 55% in size
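Step one: seed 2,000 cells per well. Step two: pin-transfer compound or DMSO alongside 5-fluorouridine. Step three: incubate 16 hr, 37 °C, 5% CO2. Step four: add ONE-Glo, wait 30 min, read luminescence.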
* = called active by the depositor; i = inactive; ? = inconclusive; . = no result given; [ ] = another dose, or the depositor's remark. This is a sample that favours compounds with a hit; in the whole collection about 19% have one here. Unless noted, calls follow the shape of the dose curve; as a rule, active = well fitted curve in the direction sought with a large enough effect; inconclusive = small, poorly fitted or top-dose-only effect, or another doubt; inactive = no such curve, though single readings can be large; an effect the other way counts as inactive or inconclusive. Unless noted, % is scaled to controls: 0 for no effect and ±100 for the full control effect.

SMILES	IL1B secr inh	HT1080NT lethal	HT1080 IDH1KD tx	TDP1 cell noCPT	DT40 TDP1 CPT	ELG1 repair inh
CCOC(=O)Cc1csc(NC(=O)CCS(=O)(=O)Cc2ccccc2)n1	2	?	10µM*	-26%	?	-10%
Cc1ccc(Cn2nnc3c(=O)[nH]c(C4CCN(S(=O)(=O)c5ccc(F)cc5)CC4)nc32)cc1	3	-22%	?	-23%	-29%	?
Cc1cc(OCCn2ccnc2)ccc1C(C)C	19	8%	8%	?	-22%	0%
CSc1ccc(CCNC(=O)c2nn(C)c3c2CS(=O)(=O)c2ccccc2-3)cc1	-6	-6%	0%	?	?	26µM*
CCOC(=O)C1(CC2CCCCO2)CCN(Cc2c(C)cc(C)cc2-n2cccn2)CC1 (stereo unspecified)	28	-6%	-4%	29µM*	?	-9%
CCn1c(CNc2ccccc2Cl)nnc1SCCN1CCCCC1	-8	-1%	-6%	16µM*	18µM*	-2%
CCC(=O)Nc1ccc(N2CCN(C(=O)c3ccco3)CC2)c(Cl)c1	i	-9%	-23%	?	-11%	?
Cc1c(CN(C)C(=O)/C=C/c2ccc([N+](=O)[O-])cc2)cnn1C	-12	0%	-2%	?	23µM*	2%
N#CCc1ccc(NC(=O)c2ccc(S(=O)(=O)N3CCCC3)cc2)cc1	15	-14%	-2%	-15%	-3%	21µM*
CC1CCN(C(=O)Cn2cnc3c2c(=O)n(C)c(=O)n3C)c2ccccc2S1 (stereo unspecified)	63	0%	-2%	18µM*	?	-3%
O=C(NCCCc1ccccc1)C1CCN(C(=O)N2CCOc3ccc(Cl)cc32)CC1	.	.	.	15µM*	16µM*	.
COc1ccc(OC)c(CN2CCCC(c3nc(C)ncc3-c3ccc(F)cc3)C2)c1 (stereo unspecified)	.	.	.	?	21µM*	.
CCOC(=O)C(O)(NC(=O)c1cccnc1)C(F)(F)F (stereo unspecified)	-3	0%	-1%	0%	-2%	7%
COc1ccc(-c2csc(NC(=O)c3c(C)noc3C)n2)cc1	-52*	3%	1%	23µM*	15µM*	?
O=C(CCCc1nc(-c2ccccc2Cl)no1)N1CCOCC1	-3	?	0%	-2%	-9%	-11%
Cc1ccc(CNC(=O)C(=O)NCC(c2cccs2)S(=O)(=O)c2cccs2)cc1 (stereo unspecified)	.	.	.	-11%	?	.
Cc1cccc(CCNC(=O)c2ccc3c(c2)N(Cc2ccccc2F)C(=O)c2ccccc2S3)c1	.	.	.	?	-39%	.
O=[N+]([O-])c1ccc(Cc2ccccn2)cc1	25	6%	3%	14%	-9%	?
O=C(OCC(=O)c1ccc(Cl)s1)c1ccc(CO)cc1	-9	6%	14%	0%	-2%	19%
COc1cc2nc(Cl)nc(NC3CCN(Cc4ccccc4)CC3)c2cc1OC	.	0%	-2%	10µM*	7.1µM*	.
Cc1ccc(NC(=O)CSc2nc(=O)n(CCCN3CCOCC3)c3c2CCCC3)cc1	-18	4%	-11%	-20%	-19%	0%
COc1ccc(C(c2nnnn2CC2CCCO2)N2CCN(c3cccc(C)c3C)CC2)cc1 (stereo unspecified)	-23	-13%	-16%	18µM*	?	?
Cc1nc2cccnc2n1-c1cccc(C(=O)NCCc2ccc(Cl)cc2)c1	.	.	.	18µM*	?	.
CCOc1ccccc1NC(=O)CCS(=O)(=O)c1ccc2c(c1)CCN2C(C)=O	13	0%	4%	-19%	?	12%
COc1ccc(C(CNC(=O)c2oc3cc(C)c(C)cc3c2C)N2CCCCC2)cc1 (stereo unspecified)	12	16%	7%	9.2µM*	13µM*	19%
SMILES	IL1B secr inh	HT1080NT lethal	HT1080 IDH1KD tx	TDP1 cell noCPT	DT40 TDP1 CPT	ELG1 repair inh
Cc1ccc2cccc(CC(=O)NN)c2c1	16	?	?	-23%	-4%	.
COc1cccc(NC(=O)c2cc(-c3ccc(OC)cc3OC)nc3ccccc23)c1	20	0%	-14%	?	?	.
Cc1c(Cl)cccc1NC(=O)c1ncn(-c2ccccc2)n1	.	.	.	-5%	-17%	.
CCOC(=O)c1nc(-c2ccccc2)oc1N1CCOCC1	-4	-11%	-1%	?	?	-7%
O=C(Cn1cnc2ccccc21)N/N=C/C(Br)=C/c1ccccc1	?	?	?	23µM*	6.5µM*	16%
CCCCNC(=O)c1nc(C2CCN(S(=O)(=O)c3ccc(C(F)(F)F)cc3)CC2)oc1-c1ccccc1	11	-23%	-11%	7.3µM*	5.8µM*	.
Oc1ccc(Cl)cc1C1C=C(c2ccc3c(c2)OCO3)NC(c2ccc(Br)cc2)N1 (stereo unspecified)	.	.	.	?	16µM*	.
O=C(c1ccccc1Cl)n1nc(-c2ccco2)nc1NCc1cccs1	.	.	.	-19%	?	.
COc1ccccc1NC(=O)N1CCCC1C(=O)NCc1ccc(F)cc1 (stereo unspecified)	-1	10%	11%	4%	-1%	11%
O=C(CN1CCN(C(c2ccccc2)c2ccccc2)CC1)NC(=O)NCc1ccco1	-6	-13%	-26%	?	21µM*	0%
CCOC(=O)c1[nH]c(C)c(C(=O)Nc2cc(Cl)ccc2C)c1C	49	0.32µM*	0.089µM*	0.16µM*	0.15µM*	?
COC(=O)c1cc(Cl)cc2c(C)c(C3(O)CCCCC3)[nH]c12	23	0%	0%	21µM*	?	-12%
